A selection: hits, their analogues and other compounds. The true share with any hit is near 0.82%.
DUSP3 inh = blocks human VHR1 dual specificity phosphatase; inhibition, % at 13.3 µM; recombinant VHR phosphatase, pNPP absorbance; hit rate 0.52% among 290,000; P51452; in the data active = inhibition above about 50%
TcdB GH inh = inhibitors of Clostridioides difficile toxin B glycohydrolase. TcdB glycohydrolase enzymatic assay, plate reader. inhibition, % at 9.99 µM. hit rate 0.24% among 350,000; in the data active = inhibition above about 10%
PrPC surface inh = inhibitors of human cell surface prion protein PrPC; P04156; TR-FRET read-out; inhibition, % at 13.8 µM; hit rate 0.43% among 370,000; in the data active = inhibition above about 24%
PrPC TRFRET cf = cell surface PrPC inhibition, TR-FRET confirmation. hit rate 65% among 1,500. cell surface PrPC level. inhibition, % at 13.8 µM. AID 743200. shares compounds with PrPC surface inh; in the data active = inhibition above about 25%
LD9 cytotox = LD9 cell cytotoxicity, PrPc inhibitor counter-screen; shares compounds with PrPC surface inh; AID 743201; LD9 cells cytotoxicity, luminescence viability; inhibition, % at 13.8 µM; hit rate 29% among 1,500; in the data active = inhibition above about 9.5%
A number is an active result; . = inactive; / = no result shown.

SMILES	DUSP3 inh	TcdB GH inh	PrPC surface inh	PrPC TRFRET cf	LD9 cytotox
NCCCNc1nc(N)c([N+](=O)[O-])c(NC2CCCCC2)n1	.	.	66.4	78.8	24.7
Cc1c([N+](=O)[O-])c(C/C=N/O)nn1C	.	.	33.0	.	.
COCC(C)NC(=O)c1ccc2c(c1)S(=O)(=O)c1ccccc1C2=O (configuration not stated)	.	.	.	/	/
COc1ccc(Cl)cc1NC(=O)CN(C)CC(=O)Nc1ccc(Br)cc1	.	.	.	/	/
COc1ccc(NC(=O)c2cccc(Oc3ccccc3)c2)cn1	.	.	26.0	.	.
O=C(NNC(=O)c1cccs1)c1ccc(Cl)c(S(=O)(=O)N2CCCC2)c1	/	.	.	/	/
C[C@H]1CN([C@@H](C)CO)C(=O)c2cc(C#Cc3ccncc3)cnc2O[C@@H]1CN(C)CC1CCOCC1	/	.	/	/	/
Cc1cc2ccccc2n1CCNC(=O)Cc1ccccc1	.	.	27	.	.
CCOC(=O)c1cc(C)nc(SC)c1C#N	.	.	.	/	/
COC(=O)C1C2c3ccccc3OC1(C)N=c1s/c(=C/c3cn(C)nc3C)c(=O)n12 (configuration not stated)	.	/	.	/	/
CCOC(=O)c1c(C)[nH]c(C(=O)OCC(=O)Nc2sccc2C(N)=O)c1C	/	.	33	.	44
CCC(=O)N(C)C[C@H]1Oc2ncc(-c3ccccc3C)cc2C(=O)N([C@H](C)CO)C[C@@H]1C	/	.	/	/	/
Cc1ccc(CNC(=O)CN2C(=O)NC(C)(c3ccc(Cl)cc3)C2=O)cc1 (configuration not stated)	.	.	.	/	/
Cc1cc2cc(CNC(=O)c3ccc(S(=O)(=O)N4CCOCC4)cc3)ccc2n1C	.	.	42.9	44.6	.
O=C(NCc1ccc(F)cc1)C1CCCN1C(=O)Nc1ccc(F)cc1 (configuration not stated)	.	.	.	/	/
CC(C)NC(=O)Nc1cccc2c1O[C@@H](CN(C)Cc1ccc(Oc3ccccc3)cc1)[C@@H](C)CN([C@@H](C)CO)C2=O	/	.	/	/	/
COc1cc(NC(=O)COC(=O)CNC(=O)C23CC4CC(CC(C4)C2)C3)cc(OC)c1	/	.	.	/	/
C[C@@H]1CN([C@@H](C)CO)C(=O)Cc2cc(NC(=O)Nc3ccc(C(F)(F)F)cc3)ccc2O[C@H]1CN(C)C(=O)Nc1cccc2ccccc12	/	.	/	/	/
COc1ccc(C#Cc2ccc3c(c2)O[C@@H](CN(C)C(=O)c2ccccn2)[C@@H](C)CN([C@@H](C)CO)S3(=O)=O)cc1	/	.	/	/	/
Cc1ccc(NC(=O)c2cccc3ccccc23)cc1	.	.	.	/	/
CS(=O)(=O)N(CC(=O)N1CCCC1)c1ccc(Cl)cc1	.	.	.	/	/
COc1ccccc1NC(=O)CSc1nc2c(oc3ccccc32)c(=O)n1C	.	.	.	/	/
Cn1c(NC(=O)c2cccc(Cn3cc(Cl)cn3)c2)nc2ccccc21	.	/	.	/	/
CCc1nnc(NC(=O)c2cc3c(s2)CCCCC3)s1	/	.	.	/	/
Cc1cc(C)nc(SCC(=O)Nc2ccnc3ccccc23)n1	.	.	46	43	16
SMILES	DUSP3 inh	TcdB GH inh	PrPC surface inh	PrPC TRFRET cf	LD9 cytotox
COc1cccc(OC(=O)CSc2nnc(-c3ccccc3Br)o2)c1	.	/	32.4	38.2	.
CCC(=O)NC(c1ccccc1OC)c1ccc2cccnc2c1O (configuration not stated)	.	/	/	/	/
C[C@@H]1CN([C@H](C)CO)C(=O)c2cccc(NC(=O)C3CCOCC3)c2O[C@@H]1CN(C)C(=O)NC1CCCCC1	/	.	/	/	/
CC1CN(c2ccc(Cl)cc2)c2nc3c(c(=O)[nH]c(=O)n3C)n2C1 (configuration not stated)	.	.	38	.	.
C[C@H](CO)N1C[C@H](C)[C@H](CN(C)S(=O)(=O)c2ccccc2)OCCCC[C@H](C)Oc2ccc(NC(=O)Nc3ccc(F)cc3)cc2C1=O	/	.	/	/	/
O=C(CSc1nnc(COc2ccccc2)n1-c1ccccc1)c1ccccc1	.	/	.	/	/
O=c1oc2ccccc2c2c1C(O)CO2 (configuration not stated)	.	.	.	/	/
COc1ccc(OC/C(O)=C(\C#N)c2nc3ccccc3[nH]2)cc1	.	/	.	/	/
NC(=O)c1cc(NC(=O)CCc2nc3ccccc3s2)cc(C(N)=O)c1	.	.	37	31	.
COc1ccc(OC)c(CCNC(=O)C(C)n2nc(C)c3c(C)n(-c4ccccc4)nc3c2=O)c1 (configuration not stated)	.	.	.	/	/
COc1ccccc1NC(=O)c1ccc(Cl)c(S(=O)(=O)N2CCCCC2)c1	.	.	.	/	/
Cc1cc2cc(CNC(=O)c3ccc(S(=O)(=O)N4CCCCC4)cc3)ccc2[nH]1	.	.	28.9	.	.
Cc1ccccc1-c1ccc([C@H]2[C@H]3CN(C(=O)Cc4ccccn4)CC(=O)N3[C@H]2CO)cc1	/	.	/	/	/
CN(c1ccc(Cl)cc1)c1cc(=O)n(C)c2ccccc12	.	/	24.6	.	.
Cc1nc(Nc2ncc(C(=O)Nc3c(C)cccc3Cl)s2)cc(N2CCN(CCO)CC2)n1	/	/	25	.	.
CN(C)S(=O)(=O)c1ccc(NC(=O)CSc2ncnc3ccccc23)cc1	.	/	50.3	53.4	.
Cc1noc(C)c1S(=O)(=O)Nc1ccc2c(c1)C(=O)N([C@H](C)CO)C[C@H](C)[C@@H](CN(C)S(C)(=O)=O)OCCCC[C@@H](C)O2	/	.	/	/	/
CC(C)C#Cc1cnc2c(c1)C(=O)N([C@@H](C)CO)C[C@H](C)[C@@H](CN(C)Cc1cncnc1)O2	/	.	/	/	/
CCC(=O)N1CCN(c2ccc(NC(=O)c3ccc([N+](=O)[O-])o3)cc2Cl)CC1	.	.	38	.	97
CN1[C@@H]2c3ccc(-c4ccccc4F)c(=O)n3C[C@@H]2[C@@H](CO)[C@@H]1C(=O)Nc1nccs1	/	.	/	/	/
COc1cccc(C(=O)Nc2ccc3c(c2)C(=O)N(C)C[C@H](OC)[C@H](C)CN(C(C)=O)[C@H](C)CO3)c1	/	.	/	/	/
C[C@H](NC(=O)[C@H]1[C@H](CO)[C@H]2Cn3c(ccc(C4=CCCC4)c3=O)[C@@H]1N2C(=O)C1CC1)c1ccccc1	/	.	/	/	/
C[C@@H]1CN([C@@H](C)CO)C(=O)c2cc(-c3ccncc3)cnc2O[C@H]1CN(C)Cc1ccc(F)cc1	/	.	/	/	/
COc1cccc2sc3cc(NCCCN4CCOCC4)ccc3c(=O)c12	/	.	72.1	94.7	.
CC(=O)Nc1ccc2c(c1)C(=O)N(C)[C@H]1CC[C@H](CC(=O)NCC3CC3)O[C@H]1CO2	/	.	/	/	/
SMILES	DUSP3 inh	TcdB GH inh	PrPC surface inh	PrPC TRFRET cf	LD9 cytotox
C[C@H](NC(=O)C[C@@H]1CC[C@H](NC(=O)C2CC2)[C@H](CO)O1)c1ccccc1	/	.	/	/	/
O=C(Cc1cccs1)Nc1nc(-c2ccc(F)cc2F)cs1	.	/	26.2	.	.
COC(=O)C1=C(C)N(Cc2cccc(C(F)(F)F)c2)C(=NCc2cc(OC)c(OC)c(OC)c2)NC1CCc1ccccc1 (configuration not stated)	/	.	31.3	26.1	.
O=C(CSc1ncnc2c1oc1ccccc12)c1cccs1	.	/	.	/	/
CCOC(=O)CSc1nc(-c2ccccc2)nc2ccc(F)cc12	.	/	26	105	.
CCOC(=O)c1sc2nc(CC(=O)OC)nc(NCc3ccco3)c2c1C	.	/	.	/	/

Assay outcomes: PubChem, several laboratories
